# From PubChem BioAssay
# Rows were chosen to be rich in hits. Some 5.4% of all compounds tested hit in one or more screens of this group.
# HPGD inh = blocks human HPGD enzyme activity; P15428; Potency, µM, inactives show at the highest dose activity change, negative = inhibition, hits mostly inhibitors; purified HPGD, NADH fluorescence kinetic, PGE2 substrate; AID 894; actives 4.3% (n = 150,000); active = well fitted inhibition curve with a large enough effect, not every such curve was filed as active; inconclusive = small, poorly fitted or top-dose-only effect, or another doubt; inactive = no such curve, though single readings can be large or run the other way; note: potency is the fitted concentration of half-maximal effect
#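 20 nM HPGD preincubated 15 min at room temperature with compound in 50 mM Tris-HCl pH 8, 0.01% Tween 20. Started with 1 mM NAD+ and 30 uM prostaglandin E2; NADH fluorescence (360/450 nm) read 5 times over 30-s intervals, last minus first.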
# IMPase inh = cell-permeable inhibitors of inositol monophosphatase (IMPase) | CHO-M1 cells, IP1 accumulation, HTRF TR-FRET ratio | inhibition (IP1 accumulation), % at 46.1 µM | 120,000 tested, under 10 active | AID 901; active = well fitted curve in the direction sought with a large enough effect in the signal ratio, not every such curve was filed as active; inconclusive = small, poorly fitted or top-dose-only effect, or a change in a side signal; inactive = no such curve, though single readings can be large or run the other way; the % refers to the signal ratio;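 note: cells stimulated with carbachol in lithium chloride buffer; plate controls were DMSO basal wells for no effect and reference inhibitor wells for full effect; higher means more IMPase inhibition seen as more IP1 and lower FRET ratio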
#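 In this qHTS, compounds (final up to 46 uM) act on CHO-M1 cells that are then activated through the M1 receptor with carbachol, in pH 7.4 buffer containing 50 mM LiCl, for 30 min. IP1 accumulation is quantified by the IP-One immunoassay.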
# PNC assembly inh = blocks assembly of the perinucleolar compartment | AID 2417 | PC3M PTB-GFP, PNC prevalence imaging, 16 h; stronger effect = lower value | activity change (PNC), negative = inhibition, % at 10 µM | actives 3.1% (n = 140,000);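 active = readout at or below -70, meaning at least 70% loss of cells showing the perinucleolar compartment, a nuclear body marking cancer cells; inconclusive = readout between -30 and a set limit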;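 note: plate controls were DMSO wells for no effect and camptothecin positive control wells for full effect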
#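 PC3M cells stably expressing PTB-GFP, 750–1000 cells/well, treated 16 h at 37 °C with compound (23 nl of library stock), in duplicate. After paraformaldehyde fixation and Hoechst stain, imaged at 20x; PNC prevalence scored by image analysis.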
# 12-hLO inh = inhibitors of human 12-lipoxygenase (ALOX12). purified 12-hLO, xylenol orange hydroperoxide absorbance. actives 0.12% (n = 150,000). P18054. AID 1452. Potency, µM (doses to about 57.1 µM), without a hit: at the highest dose activity change, negative = inhibition, usual class: inhibitors; note: potency is the fitted concentration of half-maximal effect; nearly all actives have a fitted effect of over 55% in size
#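 Hydroperoxide output read as Fe(III)-xylenol orange absorbance, 573-to-405 nm ratio, after 30 min reaction with 40 uM arachidonic acid. Enzyme: 150 nM purified human 12hLO, 15 min compound preincubation; 25 mM Hepes pH 7.0, room temperature.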
# IMPase Li inh = IMPase inhibition in cells with lithium potentiation. AID 1457. CHO-M1 cells, IP1 TR-FRET (IP-One), carbachol + lithium. actives 0.35% (n = 210,000). Potency, µM (highest dose often 59.4 µM), without a hit: top-dose activity, negative = IMPase inhibition, most hits filed as inhibitors;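 note: IP1 builds up when IMPase is blocked and the TR-FRET signal falls; potency is the fitted concentration of half-maximal effect; plate controls were basal vehicle for no effect and high inhibitor control for full effect; nearly all actives have a fitted effect of over 50% in size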
#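 Steps: plate 2000 CHO-M1 cells per well and culture 16–30 h; add compound and lithium; incubate 30 min, 37C; add d2-IP1 tracer and Eu cryptate anti-IP1 antibody in lysis buffer; read after 10 min at room temperature.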
# 15-hLO-2 inh = 15-hLO-2 (ALOX15B) enzyme inhibition; Potency, µM (top dose mostly 57.1 µM), for inactives: at the highest dose activity change, negative = inhibition, usual class: inhibitors; AID 881; purified 15hLO-2, xylenol orange hydroperoxide absorbance; actives 0.56% (n = 110,000); O15296; note: potency is the fitted concentration of half-maximal effect; nearly all actives have a fitted effect of over 60% in size
# Target sequence (O15296 whole entry, looked up): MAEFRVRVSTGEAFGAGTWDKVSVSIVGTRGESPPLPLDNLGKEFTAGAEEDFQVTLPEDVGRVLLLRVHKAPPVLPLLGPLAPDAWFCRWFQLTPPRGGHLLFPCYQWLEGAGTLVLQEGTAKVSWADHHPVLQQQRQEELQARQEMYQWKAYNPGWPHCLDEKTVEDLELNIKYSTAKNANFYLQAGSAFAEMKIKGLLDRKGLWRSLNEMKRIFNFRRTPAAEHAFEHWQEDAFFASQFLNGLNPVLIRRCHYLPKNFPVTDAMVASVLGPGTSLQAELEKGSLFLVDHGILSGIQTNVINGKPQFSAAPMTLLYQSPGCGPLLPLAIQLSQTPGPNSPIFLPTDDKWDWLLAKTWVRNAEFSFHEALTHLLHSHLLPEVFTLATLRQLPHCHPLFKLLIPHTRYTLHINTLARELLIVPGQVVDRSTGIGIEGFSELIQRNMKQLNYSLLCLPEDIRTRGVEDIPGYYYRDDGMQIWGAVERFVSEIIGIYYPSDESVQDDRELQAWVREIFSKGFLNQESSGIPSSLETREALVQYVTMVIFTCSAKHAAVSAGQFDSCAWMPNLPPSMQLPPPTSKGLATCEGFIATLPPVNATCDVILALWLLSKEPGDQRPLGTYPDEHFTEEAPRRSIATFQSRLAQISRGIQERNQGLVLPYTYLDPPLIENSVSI
#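 Read-out: hydroperoxide product oxidises ferrous iron, measured as xylenol orange complex via the 573-to-405 nm absorbance ratio after 30 min. Reaction: 50 nM enzyme, 15 min compound preincubation, 45 uM arachidonic acid, 90 min RT, Hepes pH 7.5 with Triton X-100.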
# * hit, by the source's call; ? = inconclusive; . = no result shown; [ ] = another dose, or the depositor's remark. Unless noted, calls come from the whole dose curve; as a rule, active = well fitted curve in the direction sought with a large enough effect; inconclusive = small, poorly fitted or top-dose-only effect, or another doubt; inactive = no such curve, though single readings can be large; an effect the other way counts as inactive or inconclusive. Unless noted, % is set by controls: 0 for no effect and ±100 for the full control effect.
SMILES,HPGD inh,IMPase inh,PNC assembly inh,12-hLO inh,IMPase Li inh,15-hLO-2 inh
O=c1c(-c2cc(F)cc(F)c2)nc2cnc(N3CCOCC3)nc2n1C1CC1,?,.,.,-4%,8.9µM*,-3%
CCOC(=O)C1=C(C)NC2=C(C(=O)c3ccccc32)C1c1ccc(O)cc1 (stereo not given),-11%,.,-16,-4%,7%,.
NC(=O)COC(=O)c1ccccc1Nc1ccc(SC(F)F)cc1,11µM*,.,65,-7%,5%,.
Cc1cc(=O)oc2cc(OCC(=O)OCc3nnc(-c4ccccc4)o3)ccc12,?,-5,-86*,10%,-2%,-4%
CCN=C(NC#N)SCc1c(F)cccc1Cl,-3%,.,-109*,2%,-2%,.
COc1cc(-c2nc3cnccn3c2Nc2ccc(C)cc2)ccc1O,?,2,-24,-11%,12%[38.3 µM],-6%
CCC(=O)Nc1cc2nn(-c3ccc(OC)cc3)nc2cc1C,?,2,?,-7%,11µM*,0%
Cc1ccccc1-c1n[nH]c(=S)n1/N=C/c1c(C)nn(-c2ccccc2)c1C,3.5µM*,-5,?,1%,32%,.
Cc1ccc(NC(=O)CN(C)C(=O)Cn2cc(C(F)(F)F)ccc2=O)cc1,.,-3,-80*,-3%,.,.
CCCCNC(=O)c1cc2c(=O)n3cccc(C)c3nc2n1C,?,-4,-20,1%,6%[38.3 µM],-8%
COc1ccc(C(=O)COC(=O)c2ccc(NC(=O)c3ccccc3)cc2)cc1,?,8,-1,4%,11µM*,.
O=C(CSc1ccc2c(c1)OCCO2)NCc1ccco1,25µM*,-5,-10,-18%,12%[38.3 µM],-6%
O=[N+]([O-])c1ccc(Cl)c(/C=N/n2c(COc3ccccc3)n[nH]c2=S)c1,8.9µM*,.,15,-1%,7%,.
Nc1ncnc2c([C@@H]3O[C@@H](CO)[C@H](O)[C@@H]3O)nsc12,-5%,.,.,3%[11.4 µM],6%,-6%[11.4 µM]
CCCNC(=O)c1ccc(C2SCC(=O)N2Cc2ccccc2)cc1 (stereo not given),3.2µM*,.,?,3%,18%,.
COc1ccccc1-c1nnc2sc(-c3cc4ccccc4o3)nn12,-21%,-2,40,-6%,4%[38.3 µM],11%
COc1ccc(Oc2ncnc3c2ncn3Cc2ccccc2)cc1,8.9µM*,7,25,0%,1%[38.3 µM],3%
CC(C)CSC1=NSC2=NC(=O)/C(=C\c3coc4ccccc4c3=O)C(=N)N12,.,.,.,.,-1%,.
O=C1c2cccc([N+](=O)[O-])c2C(=O)N1c1ncn[nH]1,-5%,.,.,4%[11.4 µM],-4%,0%[11.4 µM]
Cc1nnc(SCc2ccc(C(=O)O)cc2)s1,-13%,1,-17,-6%,36%[38.3 µM],0%
CC(=O)c1c(C)[nH]c(C(=O)NCc2ccccn2)c1C,-6%,-1,23,3%,-4%[38.3 µM],7%
CCCOc1ccc(/C(O)=C2\C(=O)C(=O)N(CCCOC)C23C(=O)N(C)c2ccccc23)cc1 (stereo not given),-15%,?,-106*,12%,10µM*,30%
O=C(CSC1=Nc2ccccc2C2=NC(CCC(=O)NC3CCCCC3)C(=O)N12)Nc1cccc(C(F)(F)F)c1 (stereo not given),.,2,.,.,.,.
Cc1ccc(NS(=O)(=O)c2ccc(C)c(C(=O)N3CCN(C)CC3)c2)cc1,-5%,-1,9,0%,2%[38.3 µM],3%
COc1cccc2cc(C(=O)NC(C)C3CCCO3)c(=O)oc12 (stereo not given),-26%,9[1.84 µM],-87*,3%,24%[38.3 µM],4%[11.4 µM]
CCOC(=O)N1CCN(S(=O)(=O)c2ccc(OC)c(Cl)c2Cl)CC1,-18%,6,17,-1%,21%[38.3 µM],-1%
Cc1ccc(C(=O)NCc2ccc(Cl)c(Cl)c2)o1,13µM*,1,18,-2%,-1%[38.3 µM],12%
CN(c1ccccc1C(=O)Nc1ccccc1C(=O)NCc1ccco1)S(C)(=O)=O,-12%,-1,-117*,2%,4%[38.3 µM],-14%
Cc1ccccc1N(C)S(=O)(=O)c1ccc2[nH]cc(C(=O)NCC3CCCO3)c(=O)c2c1 (stereo not given),?,3,-84*,-3%,23%[38.3 µM],-13%
